Screens: PubChem, several laboratories
LANA DNA inh – KSHV C-LANA DNA binding inhibition | MBP-C-LANA/FAM-LBS DNA binding, fluorescence polarization | inhibition, % at 9 µM | actives 0.078% (n = 340,000);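 active = highest replicate inhibition at or above 60% at 9 µM, even if other replicates fall short; inactive = all replicates below 60% inhibition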
Cardiac RTF inh – cardiac RTF calcium desensitization | actives 0.12% (n = 340,000) | inhibition, % at 7.15 µM | AID 493244 | IANBD-labeled cardiac RTF, Ca2+ fluorescence;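 active = inhibition above the mean inhibition of all tested compounds plus 3 SD, cut at about 17% in these data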;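 note: assay run at fixed EC70 calcium of 1.6 mM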
CRFBP-R2 block – CRF-BP/CRF-R2 complex antagonism; HEK293 CRF-R2/CRF-BP, CRF-induced calcium fluorescence; inhibition, % at 11.8 µM; actives 0.59% (n = 350,000);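 active = inhibition of the ligand-induced calcium signal above about 50% at the single tested concentration, limit read from the data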
CRFBP-R2 agonist – CRF-BP/CRF-R2 complex agonism. HEK293 CRF-R2/CRF-BP, calcium dye fluorescence (FLIPR); percent of saturating CRF peptide response. activation, % at 13.2 µM. actives 0.46% (n = 350,000). AID 588473;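 active = activation of at least 50%, plus an integration ratio under a set limit after plate pattern correction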
Keap1-Nrf2 PPI – Keap1-Nrf2 (human) interaction inhibition. inhibition, % at 9.4 µM. Keap1 Kelch-Nrf2 peptide fluorescence polarization, 1536-well. actives 0.15% (n = 340,000); in the data active = inhibition above about 12%;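 note: human Keap1 Kelch domain with fluorescein labeled Nrf2 9mer peptide probe; higher means more block of Keap1 binding to Nrf2 peptide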
Target sequence (Q14145 whole entry, looked up, the tested form may be a part): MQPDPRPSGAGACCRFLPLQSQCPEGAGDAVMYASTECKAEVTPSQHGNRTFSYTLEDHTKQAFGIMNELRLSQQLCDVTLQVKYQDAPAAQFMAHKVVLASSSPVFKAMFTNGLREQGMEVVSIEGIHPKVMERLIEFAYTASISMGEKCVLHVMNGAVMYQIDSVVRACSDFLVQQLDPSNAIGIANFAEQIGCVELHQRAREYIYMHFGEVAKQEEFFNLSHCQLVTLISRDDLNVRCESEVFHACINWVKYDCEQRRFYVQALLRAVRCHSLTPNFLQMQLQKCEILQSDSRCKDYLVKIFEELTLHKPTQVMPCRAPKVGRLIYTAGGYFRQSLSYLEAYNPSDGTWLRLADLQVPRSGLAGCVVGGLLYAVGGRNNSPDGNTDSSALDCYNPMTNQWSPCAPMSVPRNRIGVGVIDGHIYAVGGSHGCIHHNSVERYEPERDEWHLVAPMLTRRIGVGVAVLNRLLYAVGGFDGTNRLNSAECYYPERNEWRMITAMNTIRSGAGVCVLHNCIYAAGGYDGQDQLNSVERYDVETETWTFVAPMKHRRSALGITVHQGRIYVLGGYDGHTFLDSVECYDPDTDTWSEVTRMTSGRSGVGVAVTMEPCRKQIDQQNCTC
RTF Ca sens act – increases calcium sensitivity of human cardiac regulated thin filaments; actives 0.24% (n = 340,000); activation, % at 7.2 µM; IANBD-labeled TnC RTF fluorescence at EC20 calcium; 0% EC20 calcium, 100% full calcium; AID 493008;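 active = activation above the mean over all tested compounds plus 3 SD, cut at about 30% in these data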;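 note: rise in fluorescence read as greater calcium sensitivity of cardiac thin filaments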
Large screens that a line does not name were inactive. Compounds with a hit are over-represented: about 1.3% of the library has one in this group of screens.

COc1ccc(C(=O)NNC(=S)NC(=O)c2cccs2)cc1	none
COc1ccc(Cl)cc1C(=O)NNC(=S)NC(=O)c1ccc(F)c(F)c1	CRFBP-R2 block 62, CRFBP-R2 agonist 142
CCN(CC)c1ccc(N=Cc2ccc(N(CC)CC)cc2O)cc1	CRFBP-R2 agonist 94
Cc1cc(C(=O)OCC(=O)N(C)C2CCS(=O)(=O)C2)c(C)n1-c1ccccc1 (centres undefined)	none
CSc1ccccc1NC(=O)c1cc(CC(C)C)on1	CRFBP-R2 block 63
COc1cc(/C=C2\SC(=S)N(NC(=O)c3ccc(O)cc3)C2=O)ccc1O	CRFBP-R2 agonist 53
CC(=O)c1c(C(C)=O)c(C)n(NC(=O)c2ccccc2Cl)c1C	none
O=C(CSc1ccccc1)NN1C(=O)c2ccccc2C1=O	CRFBP-R2 block 122
O=C(O)c1ccc(-c2noc(-c3ccccc3C(F)(F)F)n2)cc1	none
CNC(=O)c1ccc(NC(=O)c2cc(S(=O)(=O)N(C)C)ccc2N2CCCC2)cc1	none
Cc1ccc(C)c(S(=O)(=O)Nc2cc(SCC(=O)O)c(O)c3ccccc23)c1	Keap1-Nrf2 PPI 61.2
FC(F)(F)c1ccccc1-c1nc(-c2ccncc2)no1	CRFBP-R2 block 57
CCNC(=S)NNC(=O)c1ccc(OC)cc1	none
Cc1onc(-c2ccccc2)c1C(=O)NC(=S)NNC(=O)c1ccc(O)cc1O	none
Cc1ccc(CNc2ccc3c(c2)ncn3C(C)C)cc1	CRFBP-R2 agonist 61
Cc1ccc(-n2[nH]c(C)c(/C=N/Nc3ccc([N+](=O)[O-])cc3[N+](=O)[O-])c2=O)cc1C	CRFBP-R2 block 85
CCN(CC)C(=O)CSc1nc2c(sc(=S)n2-c2ccccc2)c(=O)n1-c1ccc(OC)cc1OC	none
Cc1ccc(C(=O)NNC(=O)c2ccc(S(=O)(=O)N3CCCCC3)cc2)cc1	none
N#C/C(=C\c1ccc(N2CCOCC2)o1)C(=O)NC1CCCCC1	CRFBP-R2 agonist 96, RTF Ca sens act 45
CCCCCOc1ccc(NS(C)(=O)=O)cc1	none
O=C(CCC1CCCC1)c1c(O)c2ccccc2oc1=O	CRFBP-R2 block 66, CRFBP-R2 agonist 89
COC(=O)C1=NN(C(=O)c2ccc(Cl)cc2)C(O)(c2ccccc2)C1 (centres undefined)	CRFBP-R2 agonist 72
COC(=O)Cn1c(C)c(/C=C/c2cc[n+](C)cc2)c2ccccc21	RTF Ca sens act 64.0
CCCNS(=O)(=O)c1ccc(OCC(=O)Nc2ccc3c(c2)OCCO3)cc1	none
Cc1ccc(C(=O)NNC(=S)NC(=O)c2ccccc2)cc1	CRFBP-R2 agonist 138
COC(=O)c1ccc(NC(=O)CN2C(=O)CSC2=O)cc1	none
CCC(=O)OCc1c(C(F)(F)F)nn(C)c1Sc1ccc(F)cc1	CRFBP-R2 block 51
COc1ccc(CCNC(=O)c2cccc3c2C(=O)N(C2CCCCC2)C3)cc1OC	CRFBP-R2 block 74.2
CCC(=O)Oc1ccc(C2N(C(=O)CC)CCN2S(=O)(=O)c2ccc(C)cc2)cc1OC (centres undefined)	none
O=C(O)c1ccccc1NS(=O)(=O)c1ccc(N/N=C/c2ccc(O)c(O)c2)c([N+](=O)[O-])c1	LANA DNA inh 80.2
COc1ccc(Cl)cc1C(=O)NNC(=S)NC(=O)c1cc(-c2ccc(Cl)cc2)nc2ccccc12	none
O=C1OC(c2ccc3c(c2)OCO3)N(C(=O)c2ccc(Cl)c(Cl)c2)c2ccccc21 (centres undefined)	none
COc1cc(/C=C2/SC(=S)N(CC3CCCO3)C2=O)ccc1O (centres undefined)	CRFBP-R2 agonist 151
Cc1ccc(C)c(Oc2coc3cc(OC(=O)c4cccs4)ccc3c2=O)c1	none
COc1cccc(OC)c1OCCCOc1ccc([N+](=O)[O-])cc1Cl	none
CCC(C)NC(=O)CN(c1cc(C)cc(C)c1)S(=O)(=O)c1c(C)[nH]c(=O)[nH]c1=O (centres undefined)	none
C[C@@H]1CC[C@@]23COC(=O)C2=CCC[C@@H]3[C@@]1(C)CC/C(=C/CO)CO	none
O=C(C[C@@H]1C/C=C/CCCC(=O)O[C@H](c2ccccc2)CNC1=O)NCCO	none
COc1cc(C2C(C(=O)c3ccco3)=C(O)C(=O)N2c2cc(C)on2)cc(Br)c1O (centres undefined)	CRFBP-R2 block 79.6
CCc1ccc(-c2nc(CN3CCC(C(=O)N4CCN(c5ccccc5)CC4)CC3)c(C)o2)cc1	CRFBP-R2 agonist 312.7
CC1(O)c2ccccc2C(=O)N1CCc1ccccc1F (centres undefined)	CRFBP-R2 block 59
O=C(/C=C/c1ccccc1)NCCC1=CCCCC1	none
Fc1cccc(Cl)c1-c1nnc2ccc(C(F)(F)F)cn12	CRFBP-R2 agonist 50.1
Clc1ccc(-n2cc(COCc3ccccc3)nn2)cc1	CRFBP-R2 block 63.3
Cc1onc(-c2ccccc2)c1C(=O)Nc1cccc2nsnc12	LANA DNA inh 116.4
O=c1oc2ccccc2cc1-c1csc(Cc2nc(-c3ccc(Cl)cc3)cs2)n1	none
CCOc1cc(/C=C2/COc3ccccc3C2=O)ccc1OCC(=O)N(C)C	none
CC[n+]1ccc(/C=C/c2c[nH]c3ccccc23)cc1	CRFBP-R2 agonist 61, RTF Ca sens act 102
O=C(c1ccc(F)cc1Cl)N(Cc1ccco1)C1CCS(=O)(=O)C1 (centres undefined)	CRFBP-R2 block 75
O=C(c1ccc(Cl)cc1)N(Cc1ccc(Br)cc1)N1C(=O)CCC1=O	none
O=C(CCNC(=O)c1ccco1)Nc1cccc(Br)c1	none
COc1ccc(C(=O)O/N=C(\N)Cc2ccc(Cl)cc2)cc1OC	none
CCN(CC)c1ccc2cc(S(=O)(=O)c3ccc(C)cc3)c(=O)oc2c1	CRFBP-R2 agonist 147, Keap1-Nrf2 PPI inconclusive, RTF Ca sens act 53
O=c1c(Cl)c2oc3ccccc3nc-2c2ccccc12	CRFBP-R2 agonist 207
CCOC(=O)Cc1csc(NC(=O)CCCN2C(=O)c3ccccc3C2=O)n1	none
CN1CCC/C1=C/C=C1\SC(=S)NC1=O	CRFBP-R2 agonist 149, RTF Ca sens act 471
C/[N+]([O-])=C\C1C(=O)CC(C)(C)CC1=O	CRFBP-R2 block 53
COCCN1CCN(C(=O)c2cc(COc3cc(C)ccc3C)on2)CC1	CRFBP-R2 block 71
COc1ccc(-n2c(O)c(C=Nc3ccccc3)c3ccccc3c2=O)cc1	none
CC1(C)CC(=O)C2=C(C1)Nc1ccccc1S2	none
Cc1c(C(=O)Nc2cccc([N+](=O)[O-])c2)sc2ncn(CC(=O)N3CCOCC3)c(=O)c12	CRFBP-R2 block 86.8
CCOC(=O)N1CCN(C(=O)c2ccc3nc(SCc4ccc(F)cc4)n(C)c3c2)CC1	CRFBP-R2 block 51
O=C(O)c1ccccc1NS(=O)(=O)c1ccc(NN=Cc2ccc(F)cc2)c([N+](=O)[O-])c1	none
N/C(=N\OC(=O)CC1CCCCC1)c1cccc([N+](=O)[O-])c1	none
Cc1ccsc1C(=O)OCC(=O)N1C(C)CCCC1C (centres undefined)	none
CCCc1nnc(NC(=O)Cn2c(=O)oc3cc(Br)ccc32)s1	CRFBP-R2 agonist 79
Cc1[nH]c2ccccc2c1SCc1nnc(SCc2ccc(Cl)cc2)n1C	none
